The values that follow come from PubChem BioAssay (NCATS).

The test system of one assay is CRL-7250. The assay is described as follows: Cytotoxic Profiling of Annotated Libraries Using Quantitative High-Throughput Screening (AID 1296008). Further: potency means the concentration at half of the fitted maximal effect. The following applies: Five cell lines viability, CellTiter-Glo ATP luminescence, 48-72 h; max response: active compounds read low. The method, boiled down:
(§1)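 Cells exposed to compounds for 48 or 72 hr at 37 degrees Celsius. Viability read as ATP-coupled luminescence with CellTiter-Glo after 10 min at room temperature.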
For orientation: ATP-based viability assays read luminescence as a measure of living cells.

A further assay has as its system HEK293. The assay is described as above. The following applies: Five cell lines viability, CellTiter-Glo ATP luminescence, 48-72 h; max response: active compounds read low. The method, boiled down: as §1
For assay [1], the system named is HaCat. The assay is described as above. The following applies: Five cell lines viability, CellTiter-Glo ATP luminescence, 48-72 h; max response: active compounds read low. The method, boiled down:
as §1

The subject of a further assay is KB-3-1. Described as above. Particulars: Five cell lines viability, CellTiter-Glo ATP luminescence, 48-72 h; max response: active compounds read low. In short, it runs like this: as §1
The test system of another assay is NIH3T3. The assay is described as above. Particulars: Five cell lines viability, CellTiter-Glo ATP luminescence, 48-72 h; max response: active compounds read low. In short, it runs like this:
as §1

In assay [2] the test system is HACAT. Kind of assay: qHTS assay to identify novel small-molecules to repurpose for Merkel cell carcinoma treatment (AID 1296009). Particulars: MCC and control cell lines, CellTiter-Glo viability, 72 h; series mostly up to 44.8 µM. The method, boiled down:
(§2)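 Cells were incubated with compound for 72 hr at 37 degree celsius before CellTiter-Glo addition. Luminescence was normalized with no-cell wells as full cytotoxicity and DMSO as baseline.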
(In general: qHTS replaces the single test concentration by a dilution series.)

The next assay has as its system HEK293T. The assay is described as above. The following applies: MCC and control cell lines, CellTiter-Glo viability, 72 h; at 44.8 µM (top of the series) unless noted. In short, it runs like this: as §2
The test system of another assay is MCC-13. The assay is described as above. The following applies: MCC and control cell lines, CellTiter-Glo viability, 72 h; series mostly up to 46 µM. The method, boiled down: as §2
Another assay relates to MCC-26. The description is as above. Particulars: MCC and control cell lines, CellTiter-Glo viability, 72 h; series mostly up to 46 µM. The method, boiled down:
as §2

The subject of the next assay is MKL-1. The assay is described as above. Particulars: MCC and control cell lines, CellTiter-Glo viability, 72 h; series mostly up to 46 µM. The method, boiled down:
as §2

Each structure is given as a SMILES string. Records with an inconclusive call do not appear. A number with no mark means an inactive call. The source made the active and inactive calls. The call rests on the fitted dose curve; in most records, active means well fitted inhibition curve with a large enough effect; inconclusive means small, poorly fitted or top-dose-only effect; inactive means flat fitted curve, though single readings scatter.
Further: nearly all actives have a fitted effect of over 60% in size.
On the % scale 0 is the no-effect control and ±100 the full control effect.

Consider `O=C(O)C1CN(Cc2ccc(-c3nc4cc(Cc5ccccc5F)ccc4s3)c(F)c2)C1`, for which the max response with CRL-7250 is 1.29%; in the assay on HEK293 it was -0.852%; with KB-3-1, -5.18%; in the assay with NIH3T3, 3.31%. Further, in the assay on HaCat [1], the result was inactive. For the same compound, in the assay on HACAT [2], the outcome is “inactive [at 9.27 µM]”.

With `C=C1C(OC2OCC(O)C(O)C2O)CC2C(C)(C)C(O)CCC2(C)C1CC/C(C)=C\CO` (stereo not drawn), the max response in the assay on CRL-7250 was -6.07%; in the assay on HEK293, -24.4%; with KB-3-1, 3.38%; in the assay with NIH3T3, 1.42%. Also, the compound was classed as inactive in the assay on HaCat [1]. Also, the Potency result in the assay on HACAT [2] was “inactive”.

As to `C[C@@H]1O[C@@H](O[C@H]2[C@@H]3C=CO[C@@H](O[C@@H]4O[C@H](CO)[C@@H](O)[C@H](O)[C@H]4O)[C@@H]3[C@@]3(CO)O[C@@H]23)[C@H](OC(=O)/C=C/c2ccccc2)[C@H](O)[C@H]1O`, the max response is -0.445% with CRL-7250, -1.51% with HEK293 and -1.15% in the assay with NIH3T3. For the same compound, the compound was called inactive with HaCat [1] and with KB-3-1. In the assay on HACAT [2], the Potency entry is “inactive”.

For `C/C=C/c1ccc2c(c1)[C@@H](C)[C@H](c1ccc(O)cc1)O2`, the max response is -3.63% with CRL-7250, 1.71% with HEK293, -2.15% with KB-3-1 and 3.14% in the assay with NIH3T3. Also, the compound was classed as inactive in the assay with HaCat [1]. For the same compound, the Potency entry with HACAT [2] was “inactive”.

Consider `CC(C)=CCC/C(C)=C/CC/C(C)=C/COC1OC(COC2OCC(OC3OCC(O)C(O)C3O)C(O)C2O)C(O)C(OC2OC(C)C(OC3OC(C)C(OC4OCC(OC5OC(C)C(O)C(O)C5O)C(O)C4O)C(O)C3O)C(O)C2O)C1O` (stereo not drawn), for which the max response was 1.98% with CRL-7250, 4.79% with HEK293, 6.01% in the assay with KB-3-1 and -0.843% with NIH3T3. The result in the assay with HaCat [1] was inactive. The outcome with HACAT [2] was “inactive [at 9.27 µM]”.

Regarding `COc1ccc(N(C)c2nc(C)nc3ccccc23)cc1`, the Potency with CRL-7250 is 0.0103 µM (active); in the assay on HEK293, 0.0073 µM (active); with KB-3-1, 0.0052 µM (active). In the assay on HaCat [1], the outcome was inactive. Moreover, the Potency entry in the assay with HACAT [2] was “inactive”.

Turning to `O=C(O[C@H]1[C@@H]2C=CO[C@@H](O[C@@H]3O[C@H](CO)[C@@H](O)[C@H](O)[C@H]3O)[C@@H]2[C@@]2(CO)O[C@@H]12)c1ccccc1`, the results for the max response in the assay with CRL-7250, in the assay on HEK293 and in the assay with NIH3T3 were -3.06%, -2.12% and -6.96%, respectively. Also, the compound was classed as inactive with HaCat [1] and with KB-3-1. In addition, the Potency entry in the assay with HACAT [2] is “inactive”.

Consider `C[C@@H]1CCC2C(C)(C)[C@H](O)CC[C@]2(C)[C@@]12Cc1c(O)cc3c(c1O2)CN([C@@H](CCC(=O)O)C(=O)O)C3=O` (stereo partly drawn), for which the compound was classed as inactive in the assay on CRL-7250, in the assay on HEK293 and in the assay on HaCat [1]. The max response with KB-3-1 is 6.48%. Further, the outcome with HEK293T is “inactive [at 17.4 µM]”.

In the case of `CCOCCOC(=O)/C=C/c1ccc(OC)cc1`, the max response with CRL-7250 is -7.76%; with HaCat [1] it was -19.2%; in the assay with NIH3T3, -3.67%. Also, the result with HEK293, in the assay with HEK293T, with MCC-13 and in the assay with MCC-26 was inactive. Also, the Potency result in the assay with MKL-1 was “inactive”.

`CCc1cccc(CC)c1NC(=O)c1nn(C)c2c1CCc1cnc(Nc3ccc(C(=O)NC4CCN(C)CC4)cc3OC(F)(F)F)nc1-2`: the max response with CRL-7250 is -0.147%. Further, the Potency in the assay with HEK293 is 1.78 µM (active); with KB-3-1 it was 5.63 µM (active).

As to `O=C(O)c1c(O)c(-c2ccccc2)nc2ccccc12`, the call with CRL-7250, in the assay on HaCat [1], with NIH3T3, with MCC-13 and with MCC-26 was inactive. Further, the max response with HEK293 was -11.2%. For the same compound, the Potency entry with HACAT [2] and in the assay with MKL-1 was “inactive” each time.

On to `CC(C)C[C@H](CC(=O)NO)C(=O)N[C@@H](Cc1ccc2ccccc2c1)C(=O)N[C@@H](C)C(=O)NCCN`, for which the max response in the assay with CRL-7250 is -4.14%; with HEK293, 0.393%; with KB-3-1, 7.03%; with NIH3T3 it was -2.62%.

`C=C1C(=O)O[C@H](CCC)[C@H]1C(=O)O`: the values for the max response in the assay on CRL-7250, in the assay on HEK293 and in the assay with KB-3-1 were 3.05%, -3.38% and 2.02%, respectively. Moreover, the call in the assay on NIH3T3 was inactive.

As for `CCN(Cc1cccnc1)C(=O)CN(c1ccc(OC)nc1)S(=O)(=O)c1ccccc1C`, the max response in the assay on CRL-7250 was -4.21%. For the same compound, the outcome in the assay with HEK293, in the assay with HaCat [1], with NIH3T3 and with HEK293T was inactive. In the assay with HACAT [2], the Potency entry is “inactive”.

As for `COc1cc2c(NC3CCN(CC4CCCCC4)CC3)nc(N3CCCN(C(C)C)CC3)nc2cc1OCCCN1CCCCC1`, the Potency with CRL-7250 is 4.61 µM (active); in the assay with HEK293 it was 3.26 µM (active); in the assay with KB-3-1, 3.66 µM (active).

With `COc1ccc(CC2C(=O)NC(C)C(=O)N(C)C3Cc4ccc(cc4)Oc4cc(ccc4OC4OC(CO)C(O)C(O)C4O)CC(C(=O)NC(C)C(=O)NC(C)C(=O)N2C)N(C)C3=O)cc1` (stereo not drawn), the Potency in the assay on CRL-7250 is 0.0873 µM (active); in the assay on HEK293 it was 0.0551 µM (active); in the assay on KB-3-1, 0.138 µM (active).

Regarding `CC(C)(C)c1cc(Br)cc([C@H](CC(=O)O)NC(=O)CNC(=O)c2cc(O)cc(NC3=NCC(O)CN3)c2)c1` (stereo partly drawn), the max response in the assay with CRL-7250 was -6.62%; with HEK293, -3.62%; in the assay on KB-3-1, 3.01%.

As to `COc1cc2ncnc(N3CCC(Oc4cnc5ccccc5n4)C3)c2cc1OC` (stereo not drawn), the Potency was 6.51 µM (active) with CRL-7250, 0.366 µM (active) with HEK293 and 1.03 µM (active) in the assay on KB-3-1.

For `COc1cc(Nc2nc3c(s2)CCCC3c2ccc(F)cc2)ccc1-n1cnc(C)c1` (stereo not drawn), the Potency is 14.6 µM (active) in the assay on CRL-7250, 11.6 µM (active) in the assay with HEK293 and 18.4 µM (active) with KB-3-1.

In the case of `CN(C)c1ccc2c(c1)OC(N)=C(C#N)C2c1cccc(C(F)(F)F)c1` (stereo not drawn), the results for the Potency in the assay on CRL-7250, in the assay on HEK293 and in the assay with KB-3-1 were 1.64 µM (active), 0.184 µM (active) and 0.291 µM (active), respectively.

For `C=CC(=O)Nc1cccc(CN2C(=O)N(c3c(Cl)c(OC)cc(OC)c3Cl)Cc3cnc(NCCCCN(CC)CC)nc32)c1`, the Potency is 10.3 µM (active) in the assay with CRL-7250, 16.4 µM (active) with HEK293 and 18.4 µM (active) with KB-3-1.

Regarding `COc1cc2nc(N3CCC(N4CCCCC4)CC3)nc(NC3CCCCCC3)c2cc1OC`, the values for the Potency in the assay on CRL-7250, in the assay on HEK293 and in the assay on KB-3-1 were 16.4 µM (active), 5.17 µM (active) and 5.8 µM (active), respectively.
